From PubChem BioAssay
FBW7 act: activators of human E3 ligase FBW7; normalized activity (activation), % at 26.1 µM; 650,000 tested, 0.13% active; Q969H0; AlphaScreen FBW7–phospho-cyclin E peptide binding, activator screen; in the data active means normalized activity above about 1.9%;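 further: purified mutant Fbw7 with reduced substrate affinity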
Target sequence (Q969H0 whole entry, looked up): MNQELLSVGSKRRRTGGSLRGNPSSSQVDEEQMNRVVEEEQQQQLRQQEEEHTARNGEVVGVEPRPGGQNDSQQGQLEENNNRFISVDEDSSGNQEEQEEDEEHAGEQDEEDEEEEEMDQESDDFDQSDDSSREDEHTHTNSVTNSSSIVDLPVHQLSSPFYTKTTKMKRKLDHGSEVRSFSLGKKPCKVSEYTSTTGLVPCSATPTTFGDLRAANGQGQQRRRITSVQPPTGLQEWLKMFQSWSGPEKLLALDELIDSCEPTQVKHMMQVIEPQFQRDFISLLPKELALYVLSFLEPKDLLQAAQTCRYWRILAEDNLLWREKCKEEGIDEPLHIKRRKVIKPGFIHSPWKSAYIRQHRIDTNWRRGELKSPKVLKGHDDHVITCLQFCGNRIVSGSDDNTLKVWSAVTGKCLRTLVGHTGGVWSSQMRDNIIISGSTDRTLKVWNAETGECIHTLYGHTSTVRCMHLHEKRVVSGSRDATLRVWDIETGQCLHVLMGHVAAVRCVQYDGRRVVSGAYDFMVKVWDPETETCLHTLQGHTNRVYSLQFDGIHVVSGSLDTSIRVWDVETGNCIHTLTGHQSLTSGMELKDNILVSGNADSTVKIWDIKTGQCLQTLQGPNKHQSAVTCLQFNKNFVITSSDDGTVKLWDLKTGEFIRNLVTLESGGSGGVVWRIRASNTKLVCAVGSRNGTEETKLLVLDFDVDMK
GPR151 ag: activates the human receptor GPR151 | activation, % at 11.2 µM | 650,000 tested, 1% active | PathHunter beta-arrestin GPR151 cells, luminescence | AID 1508602; in the data active means activation above about 4.9%
MITF inh: blocks human microphthalmia-associated transcription factor; 650,000 tested, 0.91% active; AlphaScreen MITF homodimerization, bead proximity signal; O75030; inhibition, % at 2.6 µM; in the data active means inhibition above about 50%
TEAD-YAP block: TEAD-YAP interaction inhibition | HEK-TIYL cells, TEAD-Gal4/YAP UAS-luciferase luminescence | inhibition, % at 9.12 µM | 640,000 tested, 1.4% active | AID 1259422; in the data active means inhibition above about 32%
GPR151 conf act: human GPR151 activation, confirmation screen; shares compounds with GPR151 ag; GPR151 PathHunter beta-arrestin cells, luminescence, 90 min; % of EA-reagent control over plate median; activation, % at 11.2 µM; 6,700 tested, under 10 active;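 active means mean percent activation across replicates above the confirmation screen cutoff of 4.91%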
GPR119 counter: counter-screen for GPR151 activators: effect on human GPR119; shares compounds with GPR151 ag; GPR119 PathHunter beta-arrestin cells, luminescence, 90 min; 0 = compound-well median, 100 = enzyme-acceptor control; activation, % at 11.2 µM; 6,700 tested, 0.3% active;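 active means mean percent activation in the counterscreen above 29.09%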;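 further: counterscreen on off-target GPR119 to flag nonselective hits from the GPR151 activator screen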
A number is an active result. This is a sample that favours compounds with a hit; in the whole collection about 3.4% have one here.

`Cc1nc(CCNC(=O)CC2C(=O)NCCN2Cc2cccc3ccccc23)sc1C` (configuration not stated) gave FBW7 act inactive, GPR151 ag 5.5, MITF inh inactive, TEAD-YAP block inactive, GPR151 conf act inactive and GPR119 counter inactive.
Screening CN(C)CCNC(=O)CCSCc1ccccc1F returned FBW7 act inactive, GPR151 ag inactive, MITF inh inactive and TEAD-YAP block inactive.
`CC(=O)c1c(C)[nH]c(C(=O)COC(=O)c2ccc(-n3nc(C)cc3C)cc2)c1C` gave FBW7 act inactive, GPR151 ag 7.7, MITF inh inactive, TEAD-YAP block inactive, GPR151 conf act inactive and GPR119 counter inactive.
For CC(C)CCN1CCNC(=O)C1CC(=O)N(Cc1nccn1C)C(C)C (configuration not stated) the results were FBW7 act inactive, GPR151 ag 5.8, MITF inh inactive, TEAD-YAP block inactive, GPR151 conf act inactive and GPR119 counter inactive.
For CC(=O)Nc1ccc(Nc2nc(Nc3nc4ccccc4n3C)nc3nc[nH]c23)cc1 the results were FBW7 act inactive, GPR151 ag inactive, MITF inh inactive and TEAD-YAP block inactive.
Screening COc1ccc(-c2c3c(=O)n(C)c(=O)n(C)c3cn2-c2cc(C)ccc2O)cc1 returned FBW7 act inactive, GPR151 ag 5.4, MITF inh inactive, TEAD-YAP block inactive, GPR151 conf act inactive and GPR119 counter inactive.
Screening Cc1cc(NCCCN2CCCC2=O)nc(N2CCN(Cc3ccc4c(c3)OCO4)CC2)n1 returned FBW7 act inactive, GPR151 ag inactive, MITF inh inactive and TEAD-YAP block inactive.
Screening COc1ccc(NC(=O)CN2C(=O)CC(c3ccccc3)Sc3ccccc32)cc1OC (configuration not stated) returned FBW7 act inactive, GPR151 ag 7.4, MITF inh inactive, TEAD-YAP block inactive, GPR151 conf act inactive and GPR119 counter inactive.
Screening CCOC(=O)C1=C(C)N=c2s/c(=C\c3ccc(C(C)C)cc3)c(=O)n2C1c1ccc(C(C)C)cc1 (configuration not stated) returned FBW7 act inactive, GPR151 ag inactive, MITF inh inactive and TEAD-YAP block inactive.
COc1ccc(-c2csc(Nc3ccccc3)n2)cc1F was read as FBW7 act inactive, GPR151 ag 6.5, MITF inh inactive, TEAD-YAP block inactive, GPR151 conf act inactive and GPR119 counter inactive.
For O=C(N[C@H]1CCCCNC1=O)c1ccc(CN2CCC(c3ccccc3)CC2)[nH]c1=O the results were FBW7 act inactive, GPR151 ag 5.3, MITF inh inactive, TEAD-YAP block inactive, GPR151 conf act inactive and GPR119 counter inactive.
`CCOC(=O)c1cc(-c2ccccc2)n(CCCN2CCOCC2)c1C` gave FBW7 act inactive, GPR151 ag inactive, MITF inh inactive and TEAD-YAP block inactive.
CCCC(OC(=O)CN1C(=O)COc2ccccc21)C(=O)NC1CCCCC1 (configuration not stated) was read as FBW7 act inactive, GPR151 ag inactive, MITF inh inactive and TEAD-YAP block inactive.
For CCN(CC)CCN(C)Cc1ccccc1C the results were FBW7 act inactive, GPR151 ag 5.0, MITF inh inactive, TEAD-YAP block inactive, GPR151 conf act inactive and GPR119 counter inactive.
`CN(c1ccc(C(=O)Nc2ccc(F)c(Cl)c2)cc1)S(=O)(=O)c1ccccc1` gave FBW7 act inactive, GPR151 ag 5.4, MITF inh inactive, TEAD-YAP block inactive, GPR151 conf act inactive and GPR119 counter inactive.
Screening COc1ccc(-c2csc(NC(=O)c3ccc(C)o3)n2)cc1 returned FBW7 act inactive, GPR151 ag 9.6, MITF inh inactive, TEAD-YAP block inactive, GPR151 conf act inactive and GPR119 counter inactive.
`CCOc1ccc(NC(=O)c2cc([N+](=O)[O-])ccc2N2CCOCC2)cc1` gave FBW7 act inactive, GPR151 ag inactive, MITF inh inactive and TEAD-YAP block inactive.
Screening Cc1ccc(C2=CC(c3ccc(C)cc3)n3c(nc4ccccc43)N2)cc1 (configuration not stated) returned FBW7 act inactive, GPR151 ag inactive, MITF inh inactive and TEAD-YAP block inactive.
`COc1cc(OC)cc(C(=O)NC2C3CC4CC(C3)CC2C4)c1` (configuration not stated) gave FBW7 act inactive, GPR151 ag 11.9, MITF inh inactive, TEAD-YAP block inactive, GPR151 conf act inactive and GPR119 counter inactive.
O=C(Nc1ccc(Oc2ccccc2)cc1)C1(c2cccs2)CCOCC1 was read as FBW7 act inactive, GPR151 ag inactive, MITF inh inactive and TEAD-YAP block inactive.
For CCOC(=O)c1ccc(NC(=S)NNC(=O)Cc2cccn2C)cc1 the results were FBW7 act inactive, GPR151 ag 10, MITF inh inactive, TEAD-YAP block inactive, GPR151 conf act inactive and GPR119 counter inactive.
For C=CCOc1ccccc1CN1CCN(Cc2ccsc2)C(CCO)C1 (configuration not stated) the results were FBW7 act inactive, GPR151 ag 6.1, MITF inh inactive, TEAD-YAP block inactive, GPR151 conf act inactive and GPR119 counter inactive.
For Cc1cc(S(=O)(=O)Nc2ccc(C(C)(C)C)cc2)c(C)s1 the results were FBW7 act inactive, GPR151 ag inactive, MITF inh inactive and TEAD-YAP block inactive.
`COc1ccc(O)c(C2=Nc3ccccc3N=C(c3cccc(Br)c3)C2)c1` gave FBW7 act inactive, GPR151 ag 5.5, MITF inh inactive, TEAD-YAP block inactive, GPR151 conf act inactive and GPR119 counter inactive.
`COc1cc2c(cc1OC)CN(C1CCC(C)C1)CC2` (configuration not stated) gave FBW7 act inactive, GPR151 ag inactive, MITF inh inactive and TEAD-YAP block inactive.
Screening CC[n+]1c(/C=C2\Sc3ccc(C)cc3N2CCO)ccc2ccccc21 returned FBW7 act inactive, GPR151 ag 5.4, MITF inh inactive, TEAD-YAP block 79.8, GPR151 conf act inactive and GPR119 counter inactive.
COc1ccc(CCNc2nc(-c3ccccc3)nc3c2ncn3-c2ccsc2)cc1 was read as FBW7 act inactive, GPR151 ag inactive, MITF inh inactive and TEAD-YAP block inactive.
COc1ccc(OCC(=O)Nc2nc3ccccc3[nH]2)cc1 was read as FBW7 act inactive, GPR151 ag inactive, MITF inh inactive and TEAD-YAP block inactive.
Screening COc1ccc(Oc2nc(-c3ccccc3)c3cc(Br)ccc3n2)cc1 returned FBW7 act inactive, GPR151 ag inactive, MITF inh inactive and TEAD-YAP block inactive.
`COc1ccc(CNC(=O)c2cc3c(=O)[nH]c4ccccc4c3n2C)c(OC)c1` gave FBW7 act inactive, GPR151 ag 6.4, MITF inh inactive, TEAD-YAP block inactive, GPR151 conf act inactive and GPR119 counter inactive.
`CCNc1nc(C)cc(NCc2cccc(C(F)(F)F)c2)n1` gave FBW7 act inactive, GPR151 ag inactive, MITF inh inactive and TEAD-YAP block inactive.
For O=C(Nc1nc(-c2ccncc2)cs1)c1ccc(S(=O)(=O)N2CCCCC2)cc1 the results were FBW7 act inactive, GPR151 ag inactive, MITF inh inactive and TEAD-YAP block inactive.
